# In the supplement of paper PMC10849652:
# About 7,900 targets were measured; listed, in parts, are those with a hit and a random draw of the rest. About 0.6% of all pairs of compound and target were hits. Values without a mark were called inactive.
# Experiments:
# Test in all cases: log2 fold change, soluble protein after heating vs DMSO (PISA); higher = thermal stabilisation; K562 cells, 10 uM, 30 min; active = over 0.2 and 3.5 SD of the protein, either way, in both replicates (recomputed)
# bafetinib = compound: Cc1ccc(NC(=O)c2ccc(CN3CC[C@H](N(C)C)C3)c(C(F)(F)F)c2)cc1Nc1nccc(-c2cncnc2)n1 [bafetinib]
# Summary of the method: (§1)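 K562 cells at 2×10^6 cells/mL were treated with 10 μM compound for 30 min. Aliquots were heated for 3 min across 48°C-58°C, pooled, and extracted in PBS with 0.5% NP-40 at 4°C; soluble protein was the supernatant after 21,000xg for 90 min. Soluble protein was quantified by TMTpro 16plex LC-MS/MS with channel sums equalised, and reported as log2 fold change in thermal stability against DMSO controls, with values from duplicates.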
# [1] = compound: Cc1cccc(CC(=O)N2CCc3c2ccc(-c2cn(C)c4ncnc(N)c24)c3F)n1
# Summary of the method: as §1
# nilotinib = compound: Cc1cn(-c2cc(NC(=O)c3ccc(C)c(Nc4nccc(-c5cccnc5)n4)c3)cc(C(F)(F)F)c2)cn1 [nilotinib]
# Summary of the method: as §1
# [2] = compound: Cc1nc(Nc2n[nH]c3c2CN(C(=O)N[C@H](CN(C)C)c2ccccc2)C3(C)C)c2sccc2n1
# Summary of the method: as §1
# dasatinib = compound: Cc1nc(Nc2ncc(C(=O)Nc3c(C)cccc3Cl)s2)cc(N2CCN(CCO)CC2)n1 [dasatinib]
# Summary of the method: as §1
# [3] = compound: Cc1ncc(-c2ccnc(Nc3ccc(S(C)(=O)=O)cc3)n2)n1C(C)C
# Summary of the method: as §1
# [4] = compound: Cn1cc(-c2ccc3c(c2)CCN3C(=O)Cc2cccc(C(F)(F)F)c2)c2c(N)ncnc21
# Summary of the method: as §1
# [5] = compound: Cn1cc(-c2ccc3nnc(C(F)(F)c4ccc5ncccc5c4)n3n2)cn1
# Summary of the method: as §1
# tipifarnib = compound: Cn1cncc1[C@@](N)(c1ccc(Cl)cc1)c1ccc2c(c1)c(-c1cccc(Cl)c1)cc(=O)n2C [tipifarnib]
# Summary of the method: as §1
# mubritinib = compound: FC(F)(F)c1ccc(/C=C/c2nc(COc3ccc(CCCCn4ccnn4)cc3)co2)cc1 [mubritinib]
# Summary of the method: as §1
# UniProt Q658Y4, sequence (Q658Y4 whole entry, looked up): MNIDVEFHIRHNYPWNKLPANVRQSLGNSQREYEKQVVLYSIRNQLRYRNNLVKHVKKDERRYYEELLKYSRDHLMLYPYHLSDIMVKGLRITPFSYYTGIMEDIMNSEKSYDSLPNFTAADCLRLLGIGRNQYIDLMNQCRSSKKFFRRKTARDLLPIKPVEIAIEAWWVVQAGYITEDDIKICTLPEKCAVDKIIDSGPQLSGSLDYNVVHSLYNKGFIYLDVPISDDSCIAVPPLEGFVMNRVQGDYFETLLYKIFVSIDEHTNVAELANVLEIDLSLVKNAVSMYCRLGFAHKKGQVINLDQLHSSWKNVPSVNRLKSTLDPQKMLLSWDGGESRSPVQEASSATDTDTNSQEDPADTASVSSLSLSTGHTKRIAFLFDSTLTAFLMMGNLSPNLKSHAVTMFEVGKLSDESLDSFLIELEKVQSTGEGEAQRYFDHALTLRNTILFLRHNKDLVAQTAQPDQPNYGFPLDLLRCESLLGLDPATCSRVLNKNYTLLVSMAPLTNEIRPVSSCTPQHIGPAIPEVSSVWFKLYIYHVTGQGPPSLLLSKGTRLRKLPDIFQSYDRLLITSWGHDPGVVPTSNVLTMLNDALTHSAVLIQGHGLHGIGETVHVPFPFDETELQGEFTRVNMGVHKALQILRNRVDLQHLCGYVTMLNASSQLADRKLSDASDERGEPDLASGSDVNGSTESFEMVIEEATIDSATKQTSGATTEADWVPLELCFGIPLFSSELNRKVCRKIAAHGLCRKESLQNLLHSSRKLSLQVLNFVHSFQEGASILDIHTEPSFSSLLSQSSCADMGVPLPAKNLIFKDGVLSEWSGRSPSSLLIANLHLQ
# UniProt P40939, sequence (P40939 whole entry, looked up): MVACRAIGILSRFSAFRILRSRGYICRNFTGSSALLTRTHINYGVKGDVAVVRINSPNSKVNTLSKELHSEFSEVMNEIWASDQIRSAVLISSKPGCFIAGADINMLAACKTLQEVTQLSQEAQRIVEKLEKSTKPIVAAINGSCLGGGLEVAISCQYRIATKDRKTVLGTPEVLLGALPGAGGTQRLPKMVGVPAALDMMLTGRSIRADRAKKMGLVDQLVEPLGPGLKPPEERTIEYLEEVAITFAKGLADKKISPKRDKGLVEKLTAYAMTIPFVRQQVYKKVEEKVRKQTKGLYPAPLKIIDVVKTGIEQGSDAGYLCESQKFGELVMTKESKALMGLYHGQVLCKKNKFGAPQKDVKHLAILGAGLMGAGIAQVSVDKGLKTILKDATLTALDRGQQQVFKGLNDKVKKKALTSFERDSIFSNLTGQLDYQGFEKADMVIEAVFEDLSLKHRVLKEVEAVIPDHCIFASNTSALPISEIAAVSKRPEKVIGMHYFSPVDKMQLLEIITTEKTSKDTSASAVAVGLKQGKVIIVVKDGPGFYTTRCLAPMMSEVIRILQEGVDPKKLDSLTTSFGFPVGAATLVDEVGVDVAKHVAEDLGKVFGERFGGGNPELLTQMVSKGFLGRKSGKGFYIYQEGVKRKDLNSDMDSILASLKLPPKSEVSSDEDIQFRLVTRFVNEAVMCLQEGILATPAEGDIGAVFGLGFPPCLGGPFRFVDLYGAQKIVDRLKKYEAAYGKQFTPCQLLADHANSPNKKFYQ
# UniProt Q96HJ9, sequence (Q96HJ9 whole entry, looked up): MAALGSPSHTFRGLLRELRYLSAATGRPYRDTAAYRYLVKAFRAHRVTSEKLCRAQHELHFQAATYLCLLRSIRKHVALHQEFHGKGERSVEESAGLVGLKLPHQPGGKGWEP
# UniProt Q9P2H3, sequence (Q9P2H3 whole entry, looked up): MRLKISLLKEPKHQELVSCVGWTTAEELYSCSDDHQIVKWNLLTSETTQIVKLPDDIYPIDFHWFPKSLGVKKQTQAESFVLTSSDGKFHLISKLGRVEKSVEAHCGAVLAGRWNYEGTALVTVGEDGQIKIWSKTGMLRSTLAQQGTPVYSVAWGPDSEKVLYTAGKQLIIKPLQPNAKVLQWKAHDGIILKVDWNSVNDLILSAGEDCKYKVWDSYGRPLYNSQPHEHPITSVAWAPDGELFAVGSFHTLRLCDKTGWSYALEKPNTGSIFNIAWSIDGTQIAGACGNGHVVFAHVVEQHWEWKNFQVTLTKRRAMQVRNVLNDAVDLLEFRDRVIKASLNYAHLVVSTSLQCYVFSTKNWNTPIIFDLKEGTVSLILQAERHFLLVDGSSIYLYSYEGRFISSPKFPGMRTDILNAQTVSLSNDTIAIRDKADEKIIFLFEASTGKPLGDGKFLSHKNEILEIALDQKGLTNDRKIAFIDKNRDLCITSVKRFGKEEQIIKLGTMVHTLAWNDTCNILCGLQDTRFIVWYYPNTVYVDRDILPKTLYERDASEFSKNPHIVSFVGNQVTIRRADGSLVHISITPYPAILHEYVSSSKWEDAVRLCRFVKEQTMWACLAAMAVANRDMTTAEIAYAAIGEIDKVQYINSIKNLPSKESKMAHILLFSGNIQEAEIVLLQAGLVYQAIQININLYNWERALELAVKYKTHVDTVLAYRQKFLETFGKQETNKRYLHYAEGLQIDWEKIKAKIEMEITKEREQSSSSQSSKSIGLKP
# UniProt P36915, sequence (P36915 whole entry, looked up): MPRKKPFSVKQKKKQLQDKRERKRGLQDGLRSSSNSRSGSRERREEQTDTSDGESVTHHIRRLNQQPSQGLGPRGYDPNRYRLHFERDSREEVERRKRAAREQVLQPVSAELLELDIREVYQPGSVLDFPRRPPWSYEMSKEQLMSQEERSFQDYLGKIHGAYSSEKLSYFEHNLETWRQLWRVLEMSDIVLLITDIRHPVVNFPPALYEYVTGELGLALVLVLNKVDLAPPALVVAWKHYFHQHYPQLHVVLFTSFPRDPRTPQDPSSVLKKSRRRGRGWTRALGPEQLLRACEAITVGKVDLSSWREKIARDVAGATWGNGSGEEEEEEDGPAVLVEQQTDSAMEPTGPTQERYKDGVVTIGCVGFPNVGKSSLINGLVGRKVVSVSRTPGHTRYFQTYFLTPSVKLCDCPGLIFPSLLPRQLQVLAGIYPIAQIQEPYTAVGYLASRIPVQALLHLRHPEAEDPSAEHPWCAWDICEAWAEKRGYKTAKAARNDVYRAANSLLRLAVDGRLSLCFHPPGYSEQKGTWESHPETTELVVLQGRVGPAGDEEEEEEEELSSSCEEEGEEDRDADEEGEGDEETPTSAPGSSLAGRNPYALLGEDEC
# UniProt P23434, sequence (P23434 whole entry, looked up): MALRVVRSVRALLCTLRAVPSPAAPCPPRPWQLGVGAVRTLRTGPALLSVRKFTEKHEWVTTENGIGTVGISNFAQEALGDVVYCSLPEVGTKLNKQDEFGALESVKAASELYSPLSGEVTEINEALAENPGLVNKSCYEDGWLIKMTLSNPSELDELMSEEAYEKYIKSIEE
# UniProt Q9BUJ2, sequence (Q9BUJ2 whole entry, looked up): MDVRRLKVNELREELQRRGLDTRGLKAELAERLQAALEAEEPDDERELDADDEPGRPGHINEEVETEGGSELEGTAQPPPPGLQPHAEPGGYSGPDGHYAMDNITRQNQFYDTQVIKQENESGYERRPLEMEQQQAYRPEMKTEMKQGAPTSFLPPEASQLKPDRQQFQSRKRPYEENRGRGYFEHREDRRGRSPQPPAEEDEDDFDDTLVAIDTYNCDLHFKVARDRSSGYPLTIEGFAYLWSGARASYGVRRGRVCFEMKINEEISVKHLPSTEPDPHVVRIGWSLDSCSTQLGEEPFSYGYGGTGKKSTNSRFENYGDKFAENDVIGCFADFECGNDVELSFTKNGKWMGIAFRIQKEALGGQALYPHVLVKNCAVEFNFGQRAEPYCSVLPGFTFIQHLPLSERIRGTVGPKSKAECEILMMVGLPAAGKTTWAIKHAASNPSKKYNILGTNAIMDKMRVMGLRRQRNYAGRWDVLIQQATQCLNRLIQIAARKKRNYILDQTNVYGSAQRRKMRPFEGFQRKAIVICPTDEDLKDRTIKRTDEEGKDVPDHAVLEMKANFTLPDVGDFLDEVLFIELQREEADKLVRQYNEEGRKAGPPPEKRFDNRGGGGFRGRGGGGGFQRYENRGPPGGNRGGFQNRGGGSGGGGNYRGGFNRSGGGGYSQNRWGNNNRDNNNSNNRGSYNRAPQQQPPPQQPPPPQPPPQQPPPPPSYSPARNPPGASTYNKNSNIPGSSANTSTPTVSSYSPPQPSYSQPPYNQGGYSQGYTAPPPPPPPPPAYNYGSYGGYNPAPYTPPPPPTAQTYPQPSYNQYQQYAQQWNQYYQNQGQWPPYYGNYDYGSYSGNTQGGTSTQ
# UniProt P22830, sequence (P22830 whole entry, looked up): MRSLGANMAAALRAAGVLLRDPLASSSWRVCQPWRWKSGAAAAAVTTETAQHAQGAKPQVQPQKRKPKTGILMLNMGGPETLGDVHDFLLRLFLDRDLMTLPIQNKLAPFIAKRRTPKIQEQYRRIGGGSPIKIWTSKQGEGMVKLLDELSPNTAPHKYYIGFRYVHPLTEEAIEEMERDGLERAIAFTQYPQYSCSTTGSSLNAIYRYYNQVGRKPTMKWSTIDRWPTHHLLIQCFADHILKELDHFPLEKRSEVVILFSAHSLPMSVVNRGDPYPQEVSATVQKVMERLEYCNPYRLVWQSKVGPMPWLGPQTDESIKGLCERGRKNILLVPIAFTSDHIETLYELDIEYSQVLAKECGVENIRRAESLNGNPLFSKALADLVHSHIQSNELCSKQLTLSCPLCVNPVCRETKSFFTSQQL
# UniProt Q03013, sequence (Q03013 whole entry, looked up): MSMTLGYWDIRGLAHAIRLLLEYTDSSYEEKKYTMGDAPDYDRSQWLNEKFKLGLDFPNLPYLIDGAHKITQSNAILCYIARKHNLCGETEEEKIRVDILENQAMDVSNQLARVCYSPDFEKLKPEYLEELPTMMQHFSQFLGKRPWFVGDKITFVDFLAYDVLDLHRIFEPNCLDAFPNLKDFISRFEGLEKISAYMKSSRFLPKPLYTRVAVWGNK
Target,log2 fold change (bafetinib),log2 fold change [1],log2 fold change (nilotinib),log2 fold change [2],log2 fold change (dasatinib),log2 fold change [3],log2 fold change [4],log2 fold change [5],log2 fold change (tipifarnib),log2 fold change (mubritinib)
HNRNPUL1 (UniProt Q9BUJ2),-0.011,-0.069,-0.032,-0.008,-0.061,0.041,-0.03,-0.007,0.059,-0.231 (active)
FECH isoform 2 (UniProt P22830),0.315,-0.125,0.189,-0.04,0.46,0.134,0.549,0.248,0.134,0.034
HMGN2 (UniProt P05204),-0.013,-0.189,-0.025,0.022,0.053,0,-0.025,0.04,0.079,0.021
GCSH (UniProt P23434),-0.13,0.095,-0.022,0.01,0.015,-0.026,0.016,0.016,-0.017,-0.05
FAT1 (UniProt Q14517),-0.061,0.044,0.013,0,0.046,-0.064,0.009,-0.052,0.077,0.057
GSTM4 (UniProt Q03013),0.021,0.002,0.001,0.088,0,-0.018,0.026,-0.141,-0.023,-0.08
HNRNPH2 (UniProt P55795),0.056,0.006,-0.09,-0.231,-0.061,-0.103,-0.021,0.041,-0.236,-0.115
FMC1 (UniProt Q96HJ9),-0.128,-0.026,0.009,0.045,0.006,-0.012,-0.006,0.009,0.035,0.016
FAM91A1 (UniProt Q658Y4),-0.01,0.07,-0.007,0.073,-0.048,0.01,0.021,-0.015,-0.004,0.052
GNL1 (UniProt P36915),-0.02,0.019,-0.024,0.05,-0.084,0.054,0.047,-0.03,-0.152,0.009
HADHA (UniProt P40939),0.293,0.097,0.049,-0.078,-0.05,0.036,0.203,0.069,-0.304,0.685 (active)
GMEB1 (UniProt Q9Y692),-0.12,-0.048,-0.04,-0.036,-0.06,0.001,0.019,0.044,-0.204,-0.03
GLB1 (UniProt P16278),-0.418 (active),-0.009,0.013,0.017,0.061,0.004,-0.006,0.016,0.039,-0.009
HP1BP3 (UniProt Q5SSJ5),0.017,-0.082,0.055,-0.008,0.009,0.125,-0.045,-0.087,0.028,0.026
IFT80 isoform 3 (UniProt Q9P2H3),-0.127,0.077,-0.059,-0.02,-0.148,0.114,0.036,0.039,-0.07,0.17
